Compound activity from PubChem.
Hits are enriched below; roughly 7.3% of the tested compounds scored in any of these assays.
SMN2 splice up: qHTS Assay for Enhancers of SMN2 Splice Variant Expression; HEK293 SMN2-luciferase splicing reporter, luminescence, 30-36 h; 210,000 compounds, 2.8% hits; Potency, µM (series often up to 46.1 µM), actives largely listed as activators; also: nearly all actives have a fitted effect of over 55% in size
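HEK293 cells carry an SMN2 minigene-luciferase reporter in which exon 7 inclusion puts luciferase in frame. Cells were seeded at 2000 cells/well, attached for 10-12 hours, then exposed to compounds for 30-36 hours at 37C before ONE-Glo luminescence.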
KinaseGlo FLuc: Counterscreen for Luciferase (Kinase-Glo TM) Inhibition; Potency, µM (series often up to 38.3 µM), most hits filed as inhibitors; AID 1379, 2008; 200,000 compounds, 0.28% hits; Kinase-Glo luciferase, ATP luminescence, 8 min; Luciferin 4-monooxygenase (Photuris pensylvanica), Q27757; also: nearly all actives have a fitted effect of over 60% in size
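Inhibition of Kinase-Glo luciferase light generation was assessed at 10 uM ATP in pH 7.2 imidazole buffer, with luminescence measured after eight minutes at ambient temperature.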
NPC1 prom act: qHTS Assay for NPC1 Promoter Activators; Huh7 NPC1 promoter luciferase reporter, 24 h; Potency, µM (series often up to 9.22 µM), usual class: activators; 320,000 compounds, 2.4% hits; also: nearly all actives have a fitted effect of over 60% in size
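Stably transfected Huh7 (NPC1 promoter→luciferase), 1500 cells/well in Opti-MEM + 10% FBS, 2 h settle, then compound 24 h at 37 °C. Luminescence after 10 min with Amplite reagent.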
Rab9 prom act: qHTS Assay for Rab9 Promoter Activators. 320,000 compounds, 2.8% hits. AID 485297, 2010. Potency, µM (titrated, usually from 9.22 µM), usual class: activators. Huh7 Rab9 promoter-luciferase reporter, luminescence, 24 h; also: nearly all actives have a fitted effect of over 60% in size
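Cells were plated at 1500 per well in reduced-serum medium with 10% FBS and left 2 h. Compound in DMSO was then added for 24 h at 37 °C. Reporter signal was read by luminescence after 10 min with luciferase detection reagent.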
FLuc modulator: qHTS profiling assay for firefly luciferase inhibitor/activator using purifed enzyme and Km concentrations of substrates (counterscreen for miR-21 project). purified FLuc, Km substrates, luminescence inhibition. Potency, µM (highest dose often 57.5 µM), hits mostly inhibitors. 360,000 compounds, 6.9% hits. AID 588342, 2011; also: nearly all actives have a fitted effect of over 55% in size
Target sequence (P08659 whole entry, looked up): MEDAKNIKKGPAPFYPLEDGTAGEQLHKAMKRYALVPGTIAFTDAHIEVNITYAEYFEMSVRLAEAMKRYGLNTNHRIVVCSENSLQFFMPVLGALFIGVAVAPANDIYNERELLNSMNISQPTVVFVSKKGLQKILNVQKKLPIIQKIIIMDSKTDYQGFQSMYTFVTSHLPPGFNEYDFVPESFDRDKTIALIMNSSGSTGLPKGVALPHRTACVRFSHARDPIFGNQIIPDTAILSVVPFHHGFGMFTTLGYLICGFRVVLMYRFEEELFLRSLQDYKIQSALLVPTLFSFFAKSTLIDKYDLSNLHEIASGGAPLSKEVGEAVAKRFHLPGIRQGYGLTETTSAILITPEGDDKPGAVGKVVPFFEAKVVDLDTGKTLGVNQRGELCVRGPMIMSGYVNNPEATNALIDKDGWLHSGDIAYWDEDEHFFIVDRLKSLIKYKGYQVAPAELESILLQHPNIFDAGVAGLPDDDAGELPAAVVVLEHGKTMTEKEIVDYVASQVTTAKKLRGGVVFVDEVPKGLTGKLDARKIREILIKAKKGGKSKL
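Purified P. pyralis luciferase (10nM final) with 10uM D-luciferin and 10uM ATP (Km levels) in 50mM Tris acetate pH 7.5, 10mM Mg acetate, 0.01% Tween-20, 0.05% BSA; qHTS 6-point titration, ~60 µM downward; luminescence read.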
Hits are given with their value; . = inactive; ? = inconclusive; / = no result given; [ ] = another dose, or the depositor's remark. Calls follow the shape of the dose curve; as a rule, active = well fitted curve in the direction sought with a large enough effect; inconclusive = small, poorly fitted or top-dose-only effect, or another doubt; inactive = no such curve, though single readings can be large; an effect the other way counts as inactive or inconclusive.

SMILES	SMN2 splice up	KinaseGlo FLuc	NPC1 prom act	Rab9 prom act	FLuc modulator
O=C(Nc1cc2c(cc1C(=O)c1ccccc1Cl)OCCO2)c1ccc(Br)cc1	.	/	/	/	.
N#CC1(c2ccc(NC(=O)c3ccccc3F)cc2)CCCC1	2.8µM	.	0.63µM	0.79µM	1.9µM
CCOc1cc(C2C(C#N)=C(N)Oc3n[nH]c(CC)c32)ccc1OCCN1CCOCC1 (stereo not given)	.	.	.	.	.
CCN(CC)c1nc2c(S(=O)(=O)c3ccc(C)cc3)nnn2c2ccsc12	/	/	/	/	.
Cc1cc(NCc2ccccn2)ccc1Br	.	.	?	?	15µM
O=C(Nc1ccc(S(=O)(=O)N2CCCCC2)cc1)c1ccccc1F	/	/	.	.	.
Cc1cccc(C(=O)NNC(=O)c2ccc(Br)cc2)c1	.	.	.	.	.
Cc1c(Cl)c(S(N)(=O)=O)cc(S(N)(=O)=O)c1NC(=O)c1ccc(Cl)cc1	.[9.22 µM]	.[7.66 µM]	/	/	/
O=C(CN1C(=O)c2ccccc2S1(=O)=O)c1cccc(Br)c1	/	/	?	?	7.6µM
Cc1ccc2nc(NC(=O)c3ccc(-c4nc5ccccc5s4)s3)sc2c1	.	.	.	.	13µM
Oc1ccc(/C=N/n2c(-c3ccco3)csc2=Nc2cccnc2)c(O)c1	.	.	.	.	?
Cc1nn(S(=O)(=O)c2ccc(C(C)C)cc2)c(C)c1S(=O)(=O)N1CCCCCC1	/	/	/	/	.
CC1CCN(S(=O)(=O)c2cc(C(=O)NCc3ccccc3)n(C)c2)CC1	/	/	/	/	.
O=C(Nc1ccc2c(c1)OCO2)c1n[nH]c(=O)c2ccccc12	/	/	2.8µM	3.5µM	?
CC(=O)NC(=S)Nc1sc2c(c1C#N)CCCCC2	/	/	2.5µM	1.4µM	1.5µM
O=C(CS)Nc1ccc2ccccc2c1	/	/	.	.	.
COC(=O)c1cc(-c2ccc(Cl)cc2Cl)n[nH]1	.	.	.	.	15µM
O=[N+]([O-])c1ccc(/C=C/c2ccc3cccc(O)c3n2)cc1	/	/	?	?	2.4µM
Cc1cccc(C(=O)O/N=C/c2ccc(Br)cc2)c1	.	.	.	.	3.4µM
COc1cccc(/C=N/NC(=O)CCn2c3ccccc3c3ccccc32)c1	.	.	.	.	.
Cc1ccc(-n2ncc3c(NC4CCCC4)ncnc32)cc1	/	/	/	/	0.379µM
CCOc1cc(C2C(C#N)=C(N)Oc3n[nH]c(C)c32)ccc1OCCN1CCOCC1 (stereo not given)	.	.	4µM	.	.[2.3 µM]
CCOc1ccc(C(=O)NCCN(C)C)cc1	.	.	.	.	.[2.3 µM]
O=C(Nc1ccc(CN2CCOCC2)cc1)c1cc2ccccn2n1	?	.	0.32µM	0.45µM	1.2µM
COC(=O)c1ccc(C2c3c(oc4ccc(C)cc4c3=O)C(=O)N2Cc2ccc3c(c2)OCO3)cc1 (stereo not given)	.	/	/	/	.
SMILES	SMN2 splice up	KinaseGlo FLuc	NPC1 prom act	Rab9 prom act	FLuc modulator
CCN(CC)c1ccc(C=Nc2ccc(C#N)cc2)c(O)c1	.	.	.	.	.
Cc1ccc2nc(SCC(=O)N3CCCC3)[nH]c2c1	11.2µM	.	2µM	1.41µM	6.75µM
CC(C)Oc1cccc(C(=O)Nc2ccc3oc(-c4cccc(Cl)c4)nc3c2)c1	.	/	/	/	.
COc1ccccc1Nc1nnc(SCC(=O)N2CCCC2=O)s1	.	.	.	.	9.5µM
CCOc1ccc(-c2cc(CCCC(=O)NCc3ccc(C)cc3)no2)cc1	.	.	.	.	?
O=C(O)c1ccc(NC(=O)c2ccc(Cl)cc2)c(NC(=O)c2ccc(Cl)cc2)c1	/	/	.	.	?
COCCn1c(C)cc(C(=O)CSc2nc3ccccc3c(=O)n2Cc2ccco2)c1C	7.1µM	.	3.2µM	1.3µM	1.7µM
COc1ccc(/C=C2\SC(=N)N(c3nccs3)C2=O)cc1OC	.	.	.	.	2.13µM
O=C(Nc1nccs1)c1ccc(-c2ccc(Cl)cc2Cl)o1	14.1µM	.	3.55µM	3.16µM	0.849µM
Cc1nc(SCC(=O)N2CC(=O)Nc3ccccc32)nc(C)c1C	.	.	.	.	.
O=C(Nc1ccccc1NC(=O)c1ccco1)c1ccccc1	/	/	.	.	.
COc1ccccc1-c1nn(CCC(=O)Nc2ccc(C)cc2)c2nc(C)cc(C)c12	.	/	/	/	?
COc1cccc(C=Nc2cccc3c(=O)[nH][nH]c(=O)c23)c1O	.	?	.	.	0.6µM
Nc1nc(CN2CCCCCC2)nc(Nc2ccccc2)n1	.	.	.	.	.
COc1cc(/C=C/c2ccc3cccc(O)c3n2)cc(Br)c1OC	/	/	2.82µM	3.98µM	4.78µM
COc1ccccc1CNc1nc2ccc(C)cc2n2nnnc12	/	/	/	/	.
CC(=O)c1ccc(N2CCN(C(=O)c3cc(-c4ccncc4)nc4ccc(Br)cc34)CC2)cc1	/	/	.	.	?
O=C(N/N=C/c1ccncc1)c1cc(-c2ccc(Br)s2)[nH]n1	/	/	.	.	15µM
Cc1c(C(=O)N(C)C)sc2nc(-c3ccccn3)[nH]c(=O)c12	.	.	.	?	?
COc1ccc(NC(=S)c2ccc3ccccc3n2)cc1	/	/	3.2µM	4µM	13µM
O=C(CCCC(=O)OCC(=O)c1ccc(Cl)cc1Cl)Nc1cc(C(F)(F)F)ccc1Cl	.	.	.	.	3.8µM
C/C(=N\NC(=O)COc1ccccc1[N+](=O)[O-])c1cccs1	25µM	.	?	3.2µM	24µM
Cc1sc2ncn(CC(=O)Nc3cccc(C(F)(F)F)c3)c(=O)c2c1S(=O)(=O)N1CCC(C)CC1	.	/	/	/	.
CCOC(=O)c1noc2nc(C)n(CC(=O)Nc3cccc(OC)c3)c(=O)c12	/	/	/	/	.
C/C(=N\NC(=O)c1ccc(N/N=C(\C)c2ccc(O)cc2)cc1)c1ccc(O)cc1	/	/	?	?	4.78µM
C/C=C/C=C/C=O	.	/	/	/	/
CC(CC(=O)Nc1nc2ccccc2[nH]1)c1ccccc1 (stereo not given)	?	.	4.5µM	4µM	12µM
COc1ccc(N/C=C/C(=O)c2ccc(Oc3ncccn3)cc2)cc1	.	.	.	.	1.7µM
COC(=O)c1cc(Cl)ccc1NC(=O)CSc1ncc(S(=O)(=O)c2ccc(Br)cc2)c(=O)[nH]1	.	/	/	/	10.7µM
